Holding throughout (test): DAPPL (digital affinity profiling via proximity ligation, sequencing); 10 mM Tris-HCl pH 7.5, 50 mM NaCl, 1 mM DTT, 4% glycerol, room temperature, 30 min; GST-TFs on glutathione beads, 16-mer random dsDNA library, 0.1% formaldehyde crosslink after washing; high values mean tight binding
Holding throughout (details): protein: recombinant; tags: N-terminal GST; dsDNA, one strand shown

Assay [1] addresses T1, ERF (Homo sapiens, UniProt P50548 1-548).
T1 sequence: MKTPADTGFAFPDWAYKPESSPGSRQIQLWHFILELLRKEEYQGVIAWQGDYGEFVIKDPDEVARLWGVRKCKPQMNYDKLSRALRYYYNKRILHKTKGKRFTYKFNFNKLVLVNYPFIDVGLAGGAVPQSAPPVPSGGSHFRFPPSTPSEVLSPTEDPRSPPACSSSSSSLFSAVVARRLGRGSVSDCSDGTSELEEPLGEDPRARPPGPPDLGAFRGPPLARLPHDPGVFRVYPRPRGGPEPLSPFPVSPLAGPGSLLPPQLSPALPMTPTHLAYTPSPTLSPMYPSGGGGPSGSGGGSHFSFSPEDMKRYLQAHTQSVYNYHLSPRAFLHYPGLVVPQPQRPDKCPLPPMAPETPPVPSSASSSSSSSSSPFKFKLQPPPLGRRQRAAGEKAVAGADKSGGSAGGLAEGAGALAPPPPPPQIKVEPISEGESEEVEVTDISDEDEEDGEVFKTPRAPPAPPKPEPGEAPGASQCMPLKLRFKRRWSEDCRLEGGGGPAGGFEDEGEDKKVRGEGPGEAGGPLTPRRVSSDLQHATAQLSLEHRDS
Summed up:
(§1)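 Binding signal is given per hexamer as its read frequency for a factor divided by its frequency in the tag-only sample. GST-fused human transcription factors were expressed in yeast, captured on glutathione beads, barcoded with DNA and pooled with that sample, then incubated with 200 nmole of a 16-mer random double-stranded DNA library in Tris/NaCl/DTT/glycerol buffer for 30 min at room temperature. The pools were then washed, crosslinked, proximity-ligated, amplified by PCR and sequenced on an Illumina NextSeq500.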

The target in assay [2] is T2, ETV3L (Homo sapiens, UniProt Q6ZN32 1-361).
T2 sequence: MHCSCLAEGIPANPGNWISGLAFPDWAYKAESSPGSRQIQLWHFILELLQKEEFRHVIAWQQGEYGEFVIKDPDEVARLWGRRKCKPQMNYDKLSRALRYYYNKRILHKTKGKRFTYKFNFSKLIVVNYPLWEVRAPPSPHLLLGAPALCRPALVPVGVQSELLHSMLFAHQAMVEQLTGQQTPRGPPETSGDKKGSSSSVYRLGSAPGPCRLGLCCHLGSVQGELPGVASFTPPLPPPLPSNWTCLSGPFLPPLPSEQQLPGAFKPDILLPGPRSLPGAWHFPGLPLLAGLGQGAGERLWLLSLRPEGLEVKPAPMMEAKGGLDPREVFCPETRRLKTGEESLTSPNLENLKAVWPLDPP
The gist of the method: as §1

The target of assay [3] is T3, ETS2 (Homo sapiens, UniProt P15036 1-469).
T3 sequence: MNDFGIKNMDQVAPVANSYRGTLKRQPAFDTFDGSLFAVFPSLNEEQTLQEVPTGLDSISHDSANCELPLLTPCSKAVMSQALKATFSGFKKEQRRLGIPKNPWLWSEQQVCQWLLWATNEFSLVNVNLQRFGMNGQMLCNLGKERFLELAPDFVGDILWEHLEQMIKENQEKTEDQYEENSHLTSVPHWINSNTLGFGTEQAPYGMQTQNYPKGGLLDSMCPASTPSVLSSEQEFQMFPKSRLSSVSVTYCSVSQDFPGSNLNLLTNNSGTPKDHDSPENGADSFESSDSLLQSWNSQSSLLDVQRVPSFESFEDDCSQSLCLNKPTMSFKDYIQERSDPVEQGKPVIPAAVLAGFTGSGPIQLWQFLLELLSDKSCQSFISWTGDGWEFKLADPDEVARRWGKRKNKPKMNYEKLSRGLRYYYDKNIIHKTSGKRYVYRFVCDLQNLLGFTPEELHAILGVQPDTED
The gist of the method:
as §1

Assay [4] concerns the target T4, SPDEF (Homo sapiens, UniProt O95238 1-335).
T4 sequence: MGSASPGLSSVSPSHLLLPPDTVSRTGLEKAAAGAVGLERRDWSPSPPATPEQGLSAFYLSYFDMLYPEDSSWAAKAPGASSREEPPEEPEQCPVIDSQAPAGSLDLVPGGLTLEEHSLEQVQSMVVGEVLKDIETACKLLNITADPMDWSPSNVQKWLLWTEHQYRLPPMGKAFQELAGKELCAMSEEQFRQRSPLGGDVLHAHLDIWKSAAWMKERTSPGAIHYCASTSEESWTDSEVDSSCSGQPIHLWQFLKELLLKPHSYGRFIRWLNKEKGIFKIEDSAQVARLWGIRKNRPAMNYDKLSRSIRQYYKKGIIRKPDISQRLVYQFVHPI
The gist of the method:
as §1

Assay [5] addresses T5, ETV7 (Homo sapiens, UniProt Q9Y603 1-341).
T5 sequence: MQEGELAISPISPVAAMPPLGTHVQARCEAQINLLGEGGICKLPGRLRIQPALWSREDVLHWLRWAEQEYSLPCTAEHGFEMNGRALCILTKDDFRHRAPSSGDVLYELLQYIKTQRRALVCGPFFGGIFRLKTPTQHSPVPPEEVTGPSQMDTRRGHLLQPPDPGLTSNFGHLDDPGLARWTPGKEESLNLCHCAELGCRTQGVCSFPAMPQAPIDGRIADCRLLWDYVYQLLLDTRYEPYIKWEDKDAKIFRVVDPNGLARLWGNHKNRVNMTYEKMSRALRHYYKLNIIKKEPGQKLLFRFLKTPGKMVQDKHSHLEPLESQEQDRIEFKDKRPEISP
Summed up:
as §1

In assay [6] the target is T6, ELF5 (Homo sapiens, UniProt Q9UKW6-2 1-255).
T6 sequence: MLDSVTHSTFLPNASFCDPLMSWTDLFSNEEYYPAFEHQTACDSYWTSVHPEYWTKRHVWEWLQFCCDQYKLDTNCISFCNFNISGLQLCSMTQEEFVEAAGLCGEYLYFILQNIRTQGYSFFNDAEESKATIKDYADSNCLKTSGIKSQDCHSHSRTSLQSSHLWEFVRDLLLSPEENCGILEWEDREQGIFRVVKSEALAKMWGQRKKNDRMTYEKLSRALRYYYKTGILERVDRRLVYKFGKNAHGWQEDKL
The gist of the method: as §1

The target of assay [7] is T7, ETV3 (Homo sapiens, UniProt P41162-2 1-143).
T7 sequence: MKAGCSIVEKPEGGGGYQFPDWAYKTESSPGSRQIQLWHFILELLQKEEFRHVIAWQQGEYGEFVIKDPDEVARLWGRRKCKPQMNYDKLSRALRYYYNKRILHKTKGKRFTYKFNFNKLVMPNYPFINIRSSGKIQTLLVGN
Summed up:
as §1

Assay [8] deals with ETV6 (Homo sapiens, UniProt P41212 1-452). The gist of the method: as §1
ETV6, sequence (P41212 whole entry): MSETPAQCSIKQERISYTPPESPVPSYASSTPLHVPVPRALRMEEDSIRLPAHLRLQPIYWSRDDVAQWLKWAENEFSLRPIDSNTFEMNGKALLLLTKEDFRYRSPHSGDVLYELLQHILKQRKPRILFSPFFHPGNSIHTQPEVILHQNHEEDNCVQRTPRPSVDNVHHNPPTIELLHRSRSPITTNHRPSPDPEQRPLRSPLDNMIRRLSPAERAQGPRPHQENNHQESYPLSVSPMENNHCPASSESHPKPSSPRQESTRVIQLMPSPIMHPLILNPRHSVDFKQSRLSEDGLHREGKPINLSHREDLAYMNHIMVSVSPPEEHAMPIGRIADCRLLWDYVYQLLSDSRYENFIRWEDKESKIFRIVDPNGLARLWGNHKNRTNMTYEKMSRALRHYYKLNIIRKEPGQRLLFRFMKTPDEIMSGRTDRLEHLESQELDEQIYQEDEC

CCATAC: the binding signal in assay [1] is 1.27 fold enrichment (6-mer frequency, TF over GST control); in assay [2], 1.22 fold enrichment (6-mer frequency, TF over GST control); in assay [3], 1.18 fold enrichment (6-mer frequency, TF over GST control); in assay [4], 1.2 fold enrichment (6-mer frequency, TF over GST control); in assay [5], 1.14 fold enrichment (6-mer frequency, TF over GST control); in assay [6], 1.09 fold enrichment (6-mer frequency, TF over GST control). Also, the binding signal in assay [7] is 1.08 fold enrichment (6-mer frequency, TF over GST control); in assay [8], 1.21 fold enrichment (6-mer frequency, TF over GST control).

With CTCGAA, the binding signal in assay [1] is 1.22 fold enrichment (6-mer frequency, TF over GST control); in assay [2], 1.24 fold enrichment (6-mer frequency, TF over GST control); in assay [3] it was 1.2 fold enrichment (6-mer frequency, TF over GST control); in assay [4], 1.11 fold enrichment (6-mer frequency, TF over GST control); in assay [5], 1.19 fold enrichment (6-mer frequency, TF over GST control); in assay [6] it was 1.17 fold enrichment (6-mer frequency, TF over GST control). Further, the binding signal was 1.18 fold enrichment (6-mer frequency, TF over GST control) in assay [7] and 1.12 fold enrichment (6-mer frequency, TF over GST control) in assay [8].

On to GCTGTA, for which the binding signal in assay [1] was 1.24 fold enrichment (6-mer frequency, TF over GST control); in assay [2] it was 1.02 fold enrichment (6-mer frequency, TF over GST control); in assay [3], 1.1 fold enrichment (6-mer frequency, TF over GST control); in assay [4], 1.12 fold enrichment (6-mer frequency, TF over GST control); in assay [5], 1.09 fold enrichment (6-mer frequency, TF over GST control); in assay [6], 1.07 fold enrichment (6-mer frequency, TF over GST control). Further, the binding signal was 1.08 fold enrichment (6-mer frequency, TF over GST control) in assay [7] and 1.13 fold enrichment (6-mer frequency, TF over GST control) in assay [8].

With CCCGGA, the binding signal in assay [1] was 2.32 fold enrichment (6-mer frequency, TF over GST control); in assay [2], 2.8 fold enrichment (6-mer frequency, TF over GST control); in assay [3], 2.98 fold enrichment (6-mer frequency, TF over GST control); in assay [4], 3.97 fold enrichment (6-mer frequency, TF over GST control); in assay [5], 2.48 fold enrichment (6-mer frequency, TF over GST control); in assay [6], 3.77 fold enrichment (6-mer frequency, TF over GST control). In addition, the binding signal in assay [7] is 3.23 fold enrichment (6-mer frequency, TF over GST control); in assay [8], 2.89 fold enrichment (6-mer frequency, TF over GST control).

Regarding TCACTA, the binding signal in assay [1] was 1.24 fold enrichment (6-mer frequency, TF over GST control); in assay [2] it was 1.18 fold enrichment (6-mer frequency, TF over GST control); in assay [3], 1.25 fold enrichment (6-mer frequency, TF over GST control); in assay [4], 1.07 fold enrichment (6-mer frequency, TF over GST control); in assay [5] it was 1.23 fold enrichment (6-mer frequency, TF over GST control); in assay [6], 1.15 fold enrichment (6-mer frequency, TF over GST control). For the same sequence, the binding signal in assay [7] is 1.05 fold enrichment (6-mer frequency, TF over GST control); in assay [8], 1.06 fold enrichment (6-mer frequency, TF over GST control).

As to ACGACG, the binding signal was 1.14 fold enrichment (6-mer frequency, TF over GST control) in assay [1]; 1.08 fold enrichment (6-mer frequency, TF over GST control) in assay [2]; 1.12 fold enrichment (6-mer frequency, TF over GST control) in assay [3]; 1.14 fold enrichment (6-mer frequency, TF over GST control) in assay [4]; 1.25 fold enrichment (6-mer frequency, TF over GST control) in assay [5]; 1.15 fold enrichment (6-mer frequency, TF over GST control) in assay [6]. Also, the binding signal in assay [7] is 1.16 fold enrichment (6-mer frequency, TF over GST control); in assay [8] it was 1.2 fold enrichment (6-mer frequency, TF over GST control).

The record behind these values is publication PMC7862700, “An all-to-all approach to the identification of sequence-specific readers for epigenetic DNA modifications on cytosine”.
